Here are results for 44 compounds from PubChem BioAssay (NCI).

For this assay, the system named is HL-60(TB) leukemia. The assay is described as follows: NCI-60 one-dose screen, 48 h (100 = growth as untreated, 0 = no growth, -100 = all killed). The following applies: 10 µM unless noted.

SMILES strings stand for the structures. The panel holds about 83,000 compounds, 20% with a hit somewhere; the sample as a whole holds those more often.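 For each line, cells grew in 96-well plates with the test compound present at a single concentration for 48 hours.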 Unmarked numbers belong to inactive results. Calls of active or inactive are those of the source. Rule for the calls: active = growth percent below 10; inactive = the rest.

Regarding `O=C(Nc1ccc(OS(=O)(=O)c2ccc(F)cc2)cc1)c1ccc(Cl)cc1`, the growth is 90.9%. For `CN(CCCCCl)P(=O)(OCc1ccc([N+](=O)[O-])o1)C(F)(F)C[C@H](NC(=O)CNC(=O)c1ccc(N=[N+]=[N-])cc1)C(=O)NCCc1ccc(O)cc1` (some centres undefined) the value was 62.6%; for `O=C(COc1cccc(/C=C2\Cc3ccc(Cl)cc3C2=O)c1)Nc1nccs1`, 62.2%; for `O=CN/N=C/c1ccc(Cl)c([N+](=O)[O-])c1`, 11.1%. In the case of `N#Cc1c(-c2ccc(Cl)cc2)nc(NN=Cc2ccco2)nc1N1CCOCC1`, the growth is 108%. With `COc1ccc2c(c1)sc1nc(-c3ccccc3)c(-c3ccsc3)n12`, the growth is 14.2%. With `CC1(C)CC[C@]23CC[C@]4(C)[C@H](CC[C@@H]5[C@@]6(C)C/C(=C/O)C(=O)C(C)(C)[C@@H]6CC[C@]54C)[C@H]2[C@H]1OC3`, the growth is 102%. For `CC1C(=NC(=O)c2cnccn2)C(C)C(c2ccc(Cl)cc2)NC1c1ccncc1` (centres undefined), the growth was 108%. Then `Nc1c(C(=O)Nc2cccc(Cl)c2)sc2nc3c(cc12)CCCC3`, with 78.8%; and `Cc1ccc2nc(-c3c(CCCO)noc3N)[nH]c(=O)c2c1`, with 89.8%. For `Cc1ccc(-n2c(C)nn3c(=O)c4c5c(sc4nc23)CN(C)CC5)cc1` the value was 96.7%; for `O=C(O)CCCN1C(=O)/C(=C/c2cn(-c3ccccc3)nc2-c2ccc([N+](=O)[O-])cc2)SC1=S`, 83.4%. Then `CO[C@H]1C[C@@H]2CC[C@@H](C)[C@@](O)(O2)C(=O)C(=O)N2CCCC[C@H]2C(=O)O[C@H]([C@H](C)C[C@@H]2CC[C@@H](O)[C@H](OC)C2)CC(=O)[C@H](C)/C=C(\C)[C@@H](O)[C@@H](OC)C(=O)[C@H](C)C[C@H](C)\C=C/C=C/C=C/1C`, with 16.5%.

Consider `CNC(=O)c1cc(Oc2ccc3nc(NC(=O)Nc4ccc(Cl)cc4)sc3c2)ccn1`, for which the growth was 98.9%. Then `CCCCn1sc(=O)n(Cc2ccc(CNC(=O)OCc3ccc4c(Br)cc(Br)c(O)c4n3)cc2)c1=O`, with -60.6% (active); and `Nc1no[n+]([O-])c1-c1nnc2c(n1)-c1ccccc1C2=O`, with 13.1%; and `Cl`, with 107%. Then `O=C(Nc1ccc(-n2cc(-c3ccncc3)c(-c3ccc(O)c(Cl)c3)n2)cc1)c1ccc(Cl)c(Cl)c1`, with 14.7%; and `COc1ccc2nc(C)cc(Nc3ccccc3O)c2c1`, with 5.11% (active); and `COc1cc(C(=O)/C(C)=C/c2c[nH]c3ccccc23)cc(OC)c1OC`, with -9.27% (active). Consider `O=C1OCC2=C1C(c1cccc(C(F)(F)F)c1)c1cc3c(cc1N2CCO)CCC3` (centres undefined), for which the growth was -25.2% (active). Then `CNC(=O)c1cccc2cc(Oc3ccnc4cc(OCC5(N)CC5)c(OC)cc34)ccc12`, with 91.6%; and `C/C(=N\NC(=O)CSc1nc2ccccc2c(=O)n1CCc1ccc(S(N)(=O)=O)cc1)c1ccccn1`, with 33.8%; and `Brc1ccc(-c2cnc3nonc3n2)cc1`, with 19.6%. For the compound `Cc1ccccc1OC(=O)c1cccc(Cl)c1`, the growth is 60.4%. For `CC(=O)O.CN1[CH-]N(Cc2ccc(C#N)cc2)c2ccccc21.[Ag+]` the value was 102%; for `Cc1c(Cl)cccc1NC(=O)c1sc2nc3c(cc2c1N)CCCC3`, 5.57% (active); for `O=C(NO)c1ccc(Cn2c(=O)n(CCc3ccc(O)cc3)c(=O)c3ccccc32)cc1`, 89.3%.

In the case of `CC1COCC(C)N1C1=C(Cl)C(=O)c2ccccc2C1=O` (centres undefined), the growth is -19.5% (active). For `CC(=O)OCC1OC(OC2=C(CC=C(C)C)C(=O)c3ccccc3C2=O)C(OC(C)=O)C(OC(C)=O)C1OC(C)=O` (centres undefined) the value was -36.7% (active); for `COC(=O)c1c2c(c(C)[n+]([O-])c1C)C(=O)C=C(NCc1cccc(Cl)c1)C2=O`, -31.8% (active). As for `COc1ccc(CCN2CCC(CN(C)Cc3cnn(-c4ccccc4)c3)CC2)cc1`, the growth was 6.41% (active). For `Cc1nc2ccccc2c(=O)n1-c1cccc(OCc2cn(-c3cccc(O)c3)nn2)c1` the value was 101%; for `CC(=O)Nc1ccc(-n2c(O)c(/C=N/NC(=O)Cc3ccccc3Nc3c(Cl)cccc3Cl)sc2=S)cc1`, 99%; for `O=C1/C(=C/c2ccc(F)cc2)Sc2c(Br)cccc21`, 103%.

Turning to `O=C(Nc1ccc(Cl)cc1)C1=NCCCCN1`, the growth is 96.6%.

For `O=C(Nc1ccc(Br)c(Cl)c1)c1cc(F)ccc1O`, the growth was -33.4% (active). For `CC(C)(C)c1ccc(C2CC(=O)C3=C(C2)Nc2ccccc2N(C(=O)c2ccccc2Cl)C3c2ccc(F)cc2)cc1` (centres undefined) the value was -19.8% (active); for `CN1CCN(c2cc(F)c(NC3=C(Cl)C(=O)c4ncccc4C3=O)c(F)c2)CC1`, -26.4% (active). For `CN(C)C(CNc1oc(-c2cccc3ccccc23)nc1C#N)c1ccco1` (centres undefined) the value was 74.1%; for `COc1ccc(Cn2cc3c(c2-c2ccccc2)CCc2cnoc2-3)cc1N`, -19.8% (active). On to `CCC(=C(c1ccc(OCCCN(C)C)cc1)c1ccc(OCCCN(C)C)cc1)c1ccc(Cl)cc1`, for which the growth was -55.3% (active).

In the case of `COc1cccc(C2C(C#N)=C(N)Oc3cc(OC)ccc32)c1` (centres undefined), the growth was -32.2% (active).

Take `CC(=O)c1ccc2c(ccc3ccccc32)c1`: the growth was 90.6%.
